Experimental findings from PubChem BioAssay (EPA / NIEHS) are described below.

Several values for one entry are separate records, joined by “and”; a condition that tells them apart may be missing. Identical values can stand only once. Records with an inconclusive call do not appear. A structure can be active in one record and inactive in another. Activity calls are given as the source filed them. Rule for the calls, unless noted: active = hit-call score of the fitted dose curve at least 0.9, where 1 is the maximum; inconclusive = response in the unintended direction; inactive = score below 0.9.

Test [1] addresses Estrogen receptor (Homo sapiens) (UniProt P03372). In words: OT_ERa_GFPERaERE_0480: Odyssey Thera (OT) 8-hour HeLa Transcription Induction Assay for Estrogen Receptor (AID 2283381; active = hit-call score of the fitted dose curve at least 0.9, where 1 is the maximum; inactive = score below 0.9). The method, boiled down:
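An 8 h HeLa transcription-induction format with a GFP reporter under ERE control, read by fluorescence microscopy; single endpoint fitted positively with DMSO as baseline.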

For test [2] the target is unchanged. Kind of test: OT_ERa_GFPERaERE_0120: Odyssey Thera (OT) 2-hour HeLa Transcription Induction Assay for Estrogen Receptor (AID 2283382). The method, boiled down:
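Two-hour compound treatment of HeLa cells preceded microscopy imaging of an inducible fluorescent reporter. Image-based quantification gave one endpoint, analysed for signal increase relative to DMSO controls.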

The target in test [3] is Bile acid receptor (Homo sapiens) (UniProt Q96RI1). In words: OT_FXR_FXRSRC1_1440: Odyssey Thera (OT) 24-hour HEK293T Protein-Complementation Assay for Farnesoid X receptor/SRC-1 Co-activator (AID 2283384). Put shortly:
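Single endpoint, analysed for increased fluorescence against DMSO controls. HEK293T cells carrying FXR and SRC-1 linked to complementary reporter halves were exposed to chemicals for 24 h before reading.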

The target in test [4] is Retinoic acid receptor RXR-alpha (Homo sapiens) (UniProt P19793). Kind of test: OT_NURR1_NURR1RXRa_0480: Odyssey Thera (OT) 8-hour HEK293T Protein Complementation Assay for Nurr1/retinoid X receptor (RXR) (AID 2283385). The method, boiled down:
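Gain in fluorescent complementation signal over DMSO, measured 8 hours after chemical dosing of human kidney HEK293T cells, indicated enhanced Nurr1–RXRα association.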

Test [5] shares this target. Kind of test: OT_NURR1_NURR1RXRa_1440: Odyssey Thera (OT) 24-hour HEK293T Protein Complementation Assay for Nurr1/retinoid X receptor (RXR) (AID 2283386). The method, boiled down:
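Cell-based binding reporter: HEK293T cells, 24 h exposure, fluorescence-detected fragment complementation, DMSO as baseline.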

The target of test [6] is Peroxisome proliferator-activated receptor gamma (Homo sapiens) (UniProt P37231). In words: OT_PPARg_PPARgSRC1_0480: Odyssey Thera (OT) 8-hour Protein-Complementation Assay for Peroxisome Proliferator-activated Receptor Gamma / SRC-1 Co-activator (AID 2283387). Put shortly:
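Read-out: 488 nm N/C fluorescence ratio from complemented Venus YFP fragments, ≥350 cells per image, gain-of-signal fitted against DMSO baseline. Fusions of PPARg/SRC-1 with IFP1/IFP2 expressed transiently in HEK293T; compounds applied 8 h.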

The target is the same in test [7]. Kind of test: OT_PPARg_PPARgSRC1_1440: Odyssey Thera (OT) 24-hour Protein-Complementation Assay for Peroxisome Proliferator-activated Receptor Gamma/ SRC-1 Co-activator (AID 2283388). The method, boiled down:
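HEK293T transiently transfected with PPARg/SRC-1 split-Venus YFP fusions 48 h before dosing, then treated 24 h at 37C. Fixed cells imaged; nuclear/cytoplasmic 488 nm fluorescence ratio, gain of signal versus DMSO.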

Read-out in test [8]: Tumor necrosis factor receptor superfamily member 6 (Homo sapiens) (UniProt P25445)
Kind of test: LTEA_HepaRG_FAS: Life Technologies and Expression Analysis (LTEA) Assay for Fas cell surface death receptor (FAS) using HepaRG (AID 2283447; active = hit-call score of the fitted dose curve at least 0.9, where 1 is the maximum; inactive = score below 0.9). Conditions: mRNA level, 48 h; actives raise or lower the signal. The method, boiled down:
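FAS transcript level was measured by TaqMan qRT-PCR against three housekeeping genes after 48 h chemical exposure. Cells were HepaRG, 0.5% DMSO vehicle, with a top concentration of 100 uM and half-log dilutions over eight points, in duplicate.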

Read-out in test [9]: Fatty acid synthase (Homo sapiens) (UniProt P49327)
Kind of test: LTEA_HepaRG_FASN: Life Technologies and Expression Analysis (LTEA) Assay for Fatty Acid Synthase (FASN) using HepaRG (AID 2283448; active = hit-call score of the fitted dose curve at least 0.9, where 1 is the maximum; inactive = score below 0.9;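 for AC50: differentiated human HepaRG liver cells in serum-free induction medium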). Conditions: mRNA level, 48 h; actives raise or lower the signal. The method, boiled down: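 In human HepaRG cultures, 48 h chemical exposure (up to 100 uM, 0.5% DMSO) preceded TaqMan qRT-PCR of FASN.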

Read-out in test [10]: Cyclin D2 (CCND2), CCND2 (gene 894)
Kind of test: LTEA_HepaRG_CCND2: Life Technologies and Expression Analysis (LTEA) Assay for Cyclin D2 (CCND2) using HepaRG (AID 2283449; active = hit-call score of the fitted dose curve at least 0.9, where 1 is the maximum; inactive = score below 0.9). The settings on record: mRNA level, 48 h; actives raise or lower the signal. The method, boiled down: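 CCND2 transcript levels, quantified by qRT-PCR and normalised to three housekeeping genes, were fitted bidirectionally against 0.5% DMSO. HepaRG cultures were dosed 48 h in duplicate with an 8-point half-log series up to 100 uM.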

In test [11] the target is Bile acid receptor (Homo sapiens) (UniProt Q96RI1). Kind of test: OT_FXR_FXRSRC1_0480: Odyssey Thera (OT) 8-hour HEK293T Protein-Complementation Assay for Farnesoid X receptor/SRC-1 Co-activator (AID 2283383). The method, boiled down:
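Readings were taken 8 h after dosing HEK293T cells in a split-reporter complementation format pairing FXR with SRC-1. Increased fluorescence relative to DMSO-treated wells defined activity.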

Test [12] is described as follows: CEETOX_H295R_11DCORT: CeeTox H295R High-throughput Steroidogenesis Assay for 11-Deoxycortisol (11DCORT) (AID 2283432; active = hit-call score of the fitted dose curve at least 0.9, where 1 is the maximum; inactive = score below 0.9;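 note: 11-deoxycortisol secreted into the medium measured by LC-MS/MS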). Conditions: actives raise or lower the signal. Put shortly: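 H295R cells; 10 uM forskolin prestim 48 h; compound in 0.1% DMSO 48 h; media extracted with MTBE; 11-deoxycortisol by LC-MS/MS, 7-point standard curve; gain/loss vs DMSO baseline; viability by MTT in same wells.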

Test [13] can be described thus: CEETOX_H295R_OHPREG: CeeTox H295R High-throughput Steroidogenesis Assay for OH-Pregnenolone (OHPREG) (AID 2283434; active = hit-call score of the fitted dose curve at least 0.9, where 1 is the maximum; inactive = score below 0.9). Conditions: actives raise or lower the signal. The method, boiled down:
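Secreted 17alpha-hydroxypregnenolone measured by HPLC-MS/MS after liquid-liquid extraction. Human adrenal H295R cells received 48 h forskolin (10 uM) stimulation before 48 h chemical exposure at 0.1% final DMSO; MTT viability in same wells; bidirectional fit against DMSO.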

A short description of test [14]: CEETOX_H295R_OHPROG: CeeTox H295R High-throughput Steroidogenesis Assay for OH-Progesterone (OHPROG) (AID 2283435; active = hit-call score of the fitted dose curve at least 0.9, where 1 is the maximum; inactive = score below 0.9;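 for AC50: 17alpha-hydroxyprogesterone secreted into medium measured by HPLC-MS/MS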). Conditions: actives raise or lower the signal. Put shortly:
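Human adrenocortical H295R cells, passage 10 or lower, were treated with chemical for 48 h after forskolin priming, and hormone output in the medium was quantified by LC-MS/MS.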

A short description of test [15]: CEETOX_H295R_ANDR: CeeTox H295R High-throughput Steroidogenesis Assay for Androstenedione (ANDR) (AID 2283436; active = hit-call score of the fitted dose curve at least 0.9, where 1 is the maximum; inactive = score below 0.9). Conditions: actives raise or lower the signal. The method, boiled down: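 Medium from 48 h chemical-treated H295R adrenal cells was extracted with MTBE and androstenedione measured by LC-MS/MS. Activity was fit in both directions relative to DMSO. Cytotoxic concentrations were re-tested after dilution until MTT viability reached ≥70%.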

A short description of test [16]: CEETOX_H295R_CORTISOL: CeeTox H295R High-throughput Steroidogenesis Assay for Cortisol (AID 2283438; active = hit-call score of the fitted dose curve at least 0.9, where 1 is the maximum; inactive = score below 0.9;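 note: cortisol secreted into medium quantified by LC-MS/MS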). The settings on record: actives raise or lower the signal. The method, boiled down: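 Steroidogenesis in H295R, per modified OECD 456: 48 h forskolin (10 uM), then 48 h exposure, 0.1% DMSO. Cortisol by extraction and tandem MS; viability by MTT (570/650 nm); cytotoxic chemicals diluted and re-tested.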

The nature of test [17]: CEETOX_H295R_DOC: CeeTox H295R High-throughput Steroidogenesis Assay for DOC (AID 2283439; active = hit-call score of the fitted dose curve at least 0.9, where 1 is the maximum; inactive = score below 0.9). The settings on record: actives raise or lower the signal. Put shortly: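 H295R, fsk 10 uM ×48 h pre, cmpd ×48 h (0.1% DMSO). Media → MTBE extr. → LC-MS/MS, DOC. Bidirectional fit vs DMSO; MTT viability same wells, re-test diluted if <70%.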
Test [18] can be described thus: CEETOX_H295R_PROG: CeeTox H295R High-throughput Steroidogenesis Assay for Progesterone (PROG) (AID 2283442; active = hit-call score of the fitted dose curve at least 0.9, where 1 is the maximum; inactive = score below 0.9;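 for AC50: human H295R adrenal cells primed with 10 µM forskolin before dosing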). The settings on record: actives raise or lower the signal. The method, boiled down: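 H295R adrenal cells prestimulated 48 h with 10 uM forskolin, then exposed 48 h to test chemical in 0.1% DMSO. Progesterone in medium quantified by HPLC-MS/MS after MTBE extraction; viability checked by MTT in same wells.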

Test [19] is described as follows: CEETOX_H295R_ESTRADIOL: CeeTox H295R High-throughput Steroidogenesis Assay for Estradiol (AID 2283440; active = hit-call score of the fitted dose curve at least 0.9, where 1 is the maximum; inactive = score below 0.9;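 note: estradiol secreted into medium quantified by LC-MS/MS after dansyl derivatisation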). Conditions: actives raise or lower the signal. The method, boiled down: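 H295R cells pre-stimulated 48 h with 10 uM forskolin, then exposed 48 h to chemical in 0.1% DMSO. Medium estradiol quantified by MTBE extraction, dansyl derivatisation and HPLC-MS/MS; bidirectional fit versus DMSO; MTT viability required >/=70%.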

The nature of test [20]: CEETOX_H295R_ESTRONE: CeeTox H295R High-throughput Steroidogenesis Assay for Estrone (AID 2283441; active = hit-call score of the fitted dose curve at least 0.9, where 1 is the maximum; inactive = score below 0.9;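 note: estrone secreted into medium measured by LC-MS/MS after dansyl derivatization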). The settings on record: actives raise or lower the signal. The method, boiled down: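 Forskolin-stimulated H295R cells are treated 48 h with chemical, and estrone in the medium is measured by LC-MS/MS. Activity is fitted in both directions relative to DMSO controls, with chemicals diluted until MTT viability reaches at least 70%.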

Fatty acid synthase (Homo sapiens), sequence (P49327 whole entry, looked up): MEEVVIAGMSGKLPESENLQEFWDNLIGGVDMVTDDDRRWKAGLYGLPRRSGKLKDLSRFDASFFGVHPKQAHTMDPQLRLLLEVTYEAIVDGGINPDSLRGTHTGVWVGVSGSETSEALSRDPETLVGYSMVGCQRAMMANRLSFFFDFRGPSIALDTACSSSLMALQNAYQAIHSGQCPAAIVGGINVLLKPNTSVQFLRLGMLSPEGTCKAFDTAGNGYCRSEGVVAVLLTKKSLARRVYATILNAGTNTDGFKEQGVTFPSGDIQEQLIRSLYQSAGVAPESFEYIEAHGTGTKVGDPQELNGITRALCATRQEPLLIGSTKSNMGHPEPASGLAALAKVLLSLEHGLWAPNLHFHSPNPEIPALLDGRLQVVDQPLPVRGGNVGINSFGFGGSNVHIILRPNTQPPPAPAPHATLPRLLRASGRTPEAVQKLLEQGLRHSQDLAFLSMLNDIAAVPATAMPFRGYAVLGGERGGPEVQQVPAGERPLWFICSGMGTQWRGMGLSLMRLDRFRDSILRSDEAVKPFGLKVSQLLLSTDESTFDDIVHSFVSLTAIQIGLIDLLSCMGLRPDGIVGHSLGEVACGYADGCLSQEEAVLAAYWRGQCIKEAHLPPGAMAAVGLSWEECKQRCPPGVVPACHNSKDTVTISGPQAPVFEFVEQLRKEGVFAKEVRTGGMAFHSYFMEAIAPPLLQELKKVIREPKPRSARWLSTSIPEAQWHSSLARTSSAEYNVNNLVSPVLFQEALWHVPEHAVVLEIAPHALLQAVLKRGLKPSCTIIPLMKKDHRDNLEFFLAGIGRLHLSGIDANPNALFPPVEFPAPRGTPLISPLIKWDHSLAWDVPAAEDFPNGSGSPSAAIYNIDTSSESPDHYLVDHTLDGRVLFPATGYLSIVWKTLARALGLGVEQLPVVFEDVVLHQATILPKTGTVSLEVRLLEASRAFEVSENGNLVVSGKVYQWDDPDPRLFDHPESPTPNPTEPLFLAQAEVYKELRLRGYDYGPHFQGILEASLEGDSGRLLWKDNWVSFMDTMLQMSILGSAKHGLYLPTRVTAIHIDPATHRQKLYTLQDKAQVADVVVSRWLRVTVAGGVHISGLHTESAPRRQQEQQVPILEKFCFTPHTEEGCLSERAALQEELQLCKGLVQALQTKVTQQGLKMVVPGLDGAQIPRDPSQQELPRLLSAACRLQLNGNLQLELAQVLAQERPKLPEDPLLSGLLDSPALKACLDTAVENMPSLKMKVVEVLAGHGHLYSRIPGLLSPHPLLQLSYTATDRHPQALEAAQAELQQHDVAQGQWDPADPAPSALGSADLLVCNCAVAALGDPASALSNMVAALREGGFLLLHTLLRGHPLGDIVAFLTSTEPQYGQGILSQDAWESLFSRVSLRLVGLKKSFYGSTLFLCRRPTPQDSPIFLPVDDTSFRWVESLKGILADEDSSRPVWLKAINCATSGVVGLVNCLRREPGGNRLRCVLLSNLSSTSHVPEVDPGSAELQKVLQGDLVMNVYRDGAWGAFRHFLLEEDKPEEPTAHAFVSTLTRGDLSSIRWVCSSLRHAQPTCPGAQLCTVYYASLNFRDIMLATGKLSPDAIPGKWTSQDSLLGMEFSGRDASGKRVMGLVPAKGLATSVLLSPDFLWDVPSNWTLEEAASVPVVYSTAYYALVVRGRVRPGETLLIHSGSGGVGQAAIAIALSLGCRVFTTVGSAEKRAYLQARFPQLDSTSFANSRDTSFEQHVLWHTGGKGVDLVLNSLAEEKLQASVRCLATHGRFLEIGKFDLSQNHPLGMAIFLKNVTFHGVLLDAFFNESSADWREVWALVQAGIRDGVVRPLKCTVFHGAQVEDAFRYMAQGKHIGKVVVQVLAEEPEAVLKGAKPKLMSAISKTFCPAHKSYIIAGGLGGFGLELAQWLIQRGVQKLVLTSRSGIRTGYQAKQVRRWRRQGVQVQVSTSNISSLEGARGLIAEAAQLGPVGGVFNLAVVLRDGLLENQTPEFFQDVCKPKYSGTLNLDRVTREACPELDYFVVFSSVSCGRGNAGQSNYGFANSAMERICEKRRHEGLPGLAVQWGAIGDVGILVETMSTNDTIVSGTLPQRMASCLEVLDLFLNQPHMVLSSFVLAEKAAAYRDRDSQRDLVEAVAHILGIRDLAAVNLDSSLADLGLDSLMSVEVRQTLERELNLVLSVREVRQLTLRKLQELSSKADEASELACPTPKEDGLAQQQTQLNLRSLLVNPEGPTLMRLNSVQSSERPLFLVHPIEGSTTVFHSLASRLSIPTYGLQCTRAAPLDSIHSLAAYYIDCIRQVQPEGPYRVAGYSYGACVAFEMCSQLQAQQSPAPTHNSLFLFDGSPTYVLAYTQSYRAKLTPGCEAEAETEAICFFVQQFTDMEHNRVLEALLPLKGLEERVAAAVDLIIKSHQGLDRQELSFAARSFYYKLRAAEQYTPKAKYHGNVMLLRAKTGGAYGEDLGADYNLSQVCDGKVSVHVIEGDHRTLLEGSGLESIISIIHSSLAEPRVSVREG
Bile acid receptor (Homo sapiens), sequence (Q96RI1 whole entry, looked up): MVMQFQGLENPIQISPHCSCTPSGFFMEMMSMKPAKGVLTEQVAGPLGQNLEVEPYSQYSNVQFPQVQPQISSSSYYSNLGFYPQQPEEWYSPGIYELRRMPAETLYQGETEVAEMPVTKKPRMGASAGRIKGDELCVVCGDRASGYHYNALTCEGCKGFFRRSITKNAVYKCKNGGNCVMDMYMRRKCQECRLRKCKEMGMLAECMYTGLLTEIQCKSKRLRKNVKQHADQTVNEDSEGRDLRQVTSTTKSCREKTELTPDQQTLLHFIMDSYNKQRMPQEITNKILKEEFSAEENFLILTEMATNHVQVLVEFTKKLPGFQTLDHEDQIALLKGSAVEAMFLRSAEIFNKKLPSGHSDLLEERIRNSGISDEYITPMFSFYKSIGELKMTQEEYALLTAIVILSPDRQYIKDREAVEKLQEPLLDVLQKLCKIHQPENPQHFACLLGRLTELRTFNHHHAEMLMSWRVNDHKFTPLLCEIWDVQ
Peroxisome proliferator-activated receptor gamma (Homo sapiens), sequence (P37231 whole entry, looked up, the tested form may be a part): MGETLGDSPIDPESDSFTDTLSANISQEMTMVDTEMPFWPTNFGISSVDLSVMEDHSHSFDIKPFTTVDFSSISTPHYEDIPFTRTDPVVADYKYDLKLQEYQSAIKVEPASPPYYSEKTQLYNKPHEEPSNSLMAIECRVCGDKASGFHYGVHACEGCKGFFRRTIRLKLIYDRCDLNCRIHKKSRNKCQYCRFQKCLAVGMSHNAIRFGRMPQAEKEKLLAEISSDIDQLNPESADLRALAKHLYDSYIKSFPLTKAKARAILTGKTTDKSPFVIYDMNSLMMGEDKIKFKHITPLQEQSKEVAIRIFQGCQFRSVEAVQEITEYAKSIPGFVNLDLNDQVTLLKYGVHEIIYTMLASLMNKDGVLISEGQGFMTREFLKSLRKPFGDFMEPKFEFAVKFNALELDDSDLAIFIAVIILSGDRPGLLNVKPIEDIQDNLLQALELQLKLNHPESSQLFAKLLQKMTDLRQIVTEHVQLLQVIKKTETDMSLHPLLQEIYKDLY
Estrogen receptor (Homo sapiens), sequence (P03372 whole entry, looked up): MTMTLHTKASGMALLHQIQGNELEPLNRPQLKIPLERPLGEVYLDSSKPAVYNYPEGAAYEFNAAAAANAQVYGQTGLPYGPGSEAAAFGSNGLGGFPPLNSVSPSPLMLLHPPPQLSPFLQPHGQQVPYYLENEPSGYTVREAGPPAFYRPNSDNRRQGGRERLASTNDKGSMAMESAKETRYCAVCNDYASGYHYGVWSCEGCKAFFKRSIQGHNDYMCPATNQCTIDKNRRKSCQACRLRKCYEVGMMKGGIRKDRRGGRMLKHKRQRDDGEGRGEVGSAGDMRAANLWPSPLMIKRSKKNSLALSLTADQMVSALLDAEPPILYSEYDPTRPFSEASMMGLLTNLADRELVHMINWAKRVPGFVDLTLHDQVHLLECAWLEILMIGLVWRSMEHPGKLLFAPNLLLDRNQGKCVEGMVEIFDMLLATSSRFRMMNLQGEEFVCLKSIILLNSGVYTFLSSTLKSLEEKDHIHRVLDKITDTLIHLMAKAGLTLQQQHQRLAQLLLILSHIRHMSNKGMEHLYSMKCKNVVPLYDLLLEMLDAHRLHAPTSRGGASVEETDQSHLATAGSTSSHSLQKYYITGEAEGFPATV
Retinoic acid receptor RXR-alpha (Homo sapiens), sequence (P19793 whole entry, looked up): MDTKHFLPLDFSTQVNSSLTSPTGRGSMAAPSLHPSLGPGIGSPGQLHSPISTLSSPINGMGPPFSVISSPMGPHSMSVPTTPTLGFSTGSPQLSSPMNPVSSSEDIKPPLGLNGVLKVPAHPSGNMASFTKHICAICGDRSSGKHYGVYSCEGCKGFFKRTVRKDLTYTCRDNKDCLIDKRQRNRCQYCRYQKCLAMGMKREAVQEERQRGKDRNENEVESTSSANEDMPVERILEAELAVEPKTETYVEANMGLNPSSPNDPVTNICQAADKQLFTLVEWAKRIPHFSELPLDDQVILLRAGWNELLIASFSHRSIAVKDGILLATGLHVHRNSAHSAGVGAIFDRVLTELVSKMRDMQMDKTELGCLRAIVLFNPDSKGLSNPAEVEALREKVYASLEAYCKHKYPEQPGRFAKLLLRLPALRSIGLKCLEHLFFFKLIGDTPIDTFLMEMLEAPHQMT

Turning to `O=C(O)c1[nH]n(-c2ccc(S(=O)(=O)O)cc2)c(=O)c1N=Nc1ccc(S(=O)(=O)O)cc1`, the molecule was classed as inactive in [1], in test [2], in test [3], in test [4], in test [5] and in [6]. The molecule was classed as inactive in test [7], in test [8], in test [9] and in test [10].

On to `Cc1ccc(C(C)(C)C)c(O)c1`, for which the call in test [1], in [2], in [4], in test [5], in test [6] and in [7] was inactive. The molecule was classed as inactive in test [8] and in test [9]. In addition, the AC50 (usually the midpoint of the concentration-response curve, whichever way the signal moves) in [11] is 60.6 µM (active); in test [3], 80.5 µM (active); in test [4], 75 µM (active); in test [5], 78.7 µM (active).

Consider `CC(C)OC(=O)C(C)(C)Oc1ccc(C(=O)c2ccc(Cl)cc2)cc1`, for which the result in test [1], in test [2], in test [4], in test [5], in test [8] and in [10] was inactive. In addition, the AC50 in [11] is 12.8 µM (active); in test [3], 7.72 µM (active).

Consider `O=C(Oc1ccccc1)c1cccc(C(=O)Oc2ccccc2)c1`, for which the AC50 is 72 µM (active) in test [11]; 75.2 µM (active) and 79.8 µM (active) in [4]; 69.2 µM (active) in test [5]; 36.4 µM (active) in test [12]. In addition, the molecule was classed as inactive in test [3], in test [5], in [6], in test [7], in test [13] and in test [14]. Moreover, the molecule was classed as inactive in test [15], in [16], in test [17], in test [18], in [8] and in test [9]. Besides, the molecule was called inactive in test [10].

Take `COC(=O)CCCC(=O)OC`: the molecule was classed as inactive in test [3], in test [4], in test [5], in test [8], in test [9] and in test [10].

Turning to `O=C(O)c1cccnc1`, the molecule was classed as inactive in test [3], in test [6], in [7], in [8] and in test [9].

For `CS(=O)(=O)c1ccc([C@@H](C[C@H]2CCC(=O)C2)C(=O)Nc2cnccn2)cc1Cl`, the call in [1], in test [2], in test [4], in test [6], in [7] and in [9] was inactive. For the same molecule, the values for the AC50 in test [8] and in [10] were 24.4 µM (active) and 2.19 µM (active), respectively.

Turning to `Cc1ccc(-c2cc(C(F)(F)F)nn2-c2ccc(S(N)(=O)=O)cc2)cc1`, the result in test [1], in test [2], in [6], in test [7] and in [10] was inactive. The AC50 is 84.5 µM (active) in test [8] and 76.7 µM (active) in [9].

On to `C=CCCCCCCCCCCCC`, for which the result in [11], in [3], in [4], in test [5], in test [6] and in [7] was inactive. The outcome in [8], in [9] and in test [10] was inactive.

As for `CCCCC(CC)CO` (configuration not stated), the call in test [11], in test [3], in [4], in test [5], in test [6] and in [7] was inactive. Besides, the result in test [8] and in test [9] was inactive. The AC50 in test [10] is 59.8 µM (active).

For `CCCCCCCCCC[N+](C)(C)[O-]`, the molecule was classed as inactive in test [1], in test [2], in test [6], in [7], in [13] and in test [16]. Besides, the result in test [17], in test [19], in test [20], in [8], in test [9] and in test [10] was inactive. Moreover, the AC50 is 28.5 µM (active) in test [12], 31.7 µM (active) in test [14], 17 µM (active) in test [15] and 3.86 µM (active) in test [18].
